Assay outcomes deposited in PubChem by several laboratories.
BCLXL inh – blocks human Bcl-xL binding to Bim BH3 peptide; actives 0.7% (n = 320,000); GST-Bcl-xL / FITC-Bim BH3 peptide fluorescence polarization; inhibition, % at 10.9 µM; Q07817;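 active = inhibition above the mean of all tested compounds plus 3 SD, cutoff set per campaign, cut at about 30% in these data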;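 note: inhibitors lower millipolarization by displacing the labeled peptide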
Target sequence (Q07817 whole entry, looked up): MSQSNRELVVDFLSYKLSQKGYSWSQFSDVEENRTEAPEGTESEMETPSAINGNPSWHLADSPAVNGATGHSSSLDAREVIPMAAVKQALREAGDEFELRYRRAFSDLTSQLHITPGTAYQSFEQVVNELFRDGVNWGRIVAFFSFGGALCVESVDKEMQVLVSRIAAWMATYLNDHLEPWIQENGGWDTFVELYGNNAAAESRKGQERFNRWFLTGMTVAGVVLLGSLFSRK
MCL1-BIM inh – MCL1-BIM-BH3 interaction inhibition (human). actives 0.68% (n = 320,000). GST-MCL1 / FITC-Bim-BH3 fluorescence polarization. inhibition, % at 10.9 µM;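 active = inhibition above the mean inhibition of all tested compounds plus 3 SD, set per campaign, cut at about 40% in these data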;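 note: higher means more loss of mP so more displacement of Bim peptide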
Target sequence (Q07820 whole entry, looked up): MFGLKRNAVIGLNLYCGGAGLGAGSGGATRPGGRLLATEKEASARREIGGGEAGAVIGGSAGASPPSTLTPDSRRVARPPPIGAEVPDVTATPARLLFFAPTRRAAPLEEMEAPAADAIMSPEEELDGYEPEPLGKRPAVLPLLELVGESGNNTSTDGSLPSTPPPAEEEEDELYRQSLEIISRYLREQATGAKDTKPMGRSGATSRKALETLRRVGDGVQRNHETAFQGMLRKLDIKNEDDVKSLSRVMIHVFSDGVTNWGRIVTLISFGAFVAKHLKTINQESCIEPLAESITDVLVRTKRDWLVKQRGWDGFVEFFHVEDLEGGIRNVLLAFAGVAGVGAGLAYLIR
Mcl-1 Bim block – disrupts Bim peptide binding to human Mcl-1; AID 1009; Bead-based flow cytometry, Bim peptide-Mcl-1 binding; actives 0.1% (n = 190,000); inhibition, % at 10 µM; Q07820; in the data active = inhibition above about 40%
GLD-1 TGE inh – GLD-1-TGE RNA interaction inhibition (C. elegans) | purified GLD-1 + fluorescein TGE RNA, fluorescence polarization | inhibition, % at 5.96 µM | actives 0.44% (n = 320,000) | AID 2280;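 active = percent inhibition above a per-plate cutoff, the plate mean of test compounds plus 3 SD, cut at about 30% in these data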
Mcl1 Bid PPI – Mcl-1/Bid interaction inhibition. actives 0.97% (n = 220,000). inhibition, % at 21.7 µM. TR-FRET Mcl-1/Bid-Dy647 peptide binding, 1536-well. AID 1021. Q07820;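 active = compounds that cut the binding signal by more than half at the single screening dose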;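 note: His-tagged Mcl-1 with europium anti-His antibody binding Bid BH3 peptide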
Mcl1 Noxa PPI – disrupts binding of human Mcl-1 to Noxa peptide; TR-FRET Mcl-1/Noxa peptide binding, 2 h; inhibition, % at 21.7 µM; actives 1.5% (n = 220,000);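 active = compounds that cut the protein-peptide binding signal by more than 50% relative to plate controls in a single-dose test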;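 note: His-tagged Mcl-1 with rhodamine Noxa BH3 peptide and terbium anti-His antibody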
Each line names hits and unclear results; the compound was inactive in the other large screens. Only some compounds are listed: those with a hit (about 2.3% of all), similar ones and a draw of the others.

C[C@]12C=CC(=O)C=C1CC[C@@H]1[C@@H]2[C@@H](O)C[C@@]2(C)[C@H]1CC[C@]2(O)C(=O)CO	none (no result: Mcl-1 Bim block, Mcl1 Bid PPI, Mcl1 Noxa PPI)
COc1ccc(CN2CCCC(C(=O)N3CCCC3)C2)c(OC)c1 (centres undefined)	none (no result: Mcl-1 Bim block, Mcl1 Bid PPI, Mcl1 Noxa PPI)
O=C(NNC(=O)c1ccc(O)cc1O)c1ccc(Cl)cc1	Mcl1 Bid PPI 56
CC1CCCCC12NC(=O)N(CC(=O)NCc1ccco1)C2=O (centres undefined)	none (no result: Mcl-1 Bim block, Mcl1 Bid PPI, Mcl1 Noxa PPI)
Cc1cc(C(=O)N2CCOCC2)n(-c2ccccc2)n1	Mcl1 Bid PPI 51
CC(=O)c1ccc(NC(=O)Nc2ccncc2)cc1	none
Cc1cc(O)cc2c(=O)c3ccccc3sc12	Mcl1 Noxa PPI 59
CCC(=O)NCCn1c(C)cc2ccccc21	none
Cc1cc(C(=O)NCC(c2ccco2)N(C)C)ccc1[N+](=O)[O-] (centres undefined)	none (no result: Mcl-1 Bim block, Mcl1 Bid PPI, Mcl1 Noxa PPI)
Cc1ccc(CN2CC[C@H]3C=CCc4cccc(c43)C2)cc1	none (no result: Mcl-1 Bim block, Mcl1 Bid PPI, Mcl1 Noxa PPI)
CCCSC1=N/C(=C\c2ccsc2)C(=O)S1	none
COc1ccc(/C=N/NC(=O)c2nc(-c3ccccc3)cc(-c3ccccc3)n2)cc1O	Mcl1 Noxa PPI 68
Cc1ccc(-c2n[nH]c(=S)n2C)cc1Cl	Mcl1 Noxa PPI 53
O=C1C(=Cc2ccco2)C(=O)c2ccccc21	none
COC(=O)c1cc(S(=O)(=O)N(C)C2CCCCC2)c[nH]1	none (no result: Mcl-1 Bim block, Mcl1 Bid PPI, Mcl1 Noxa PPI)
O=C(N=c1ccn(-c2nc3ccccc3nc2NS(=O)(=O)c2ccc(Cl)cc2)cc1)c1cccs1	BCLXL inh 48.4, MCL1-BIM inh 44.1 (no result: Mcl-1 Bim block)
COc1ccc(-n2c(O)c(/C=N/NS(=O)(=O)c3cc(C)ccc3C)c3ccccc3c2=O)cc1OC	BCLXL inh 54.2
Cc1cc2cc(C(c3nnnn3Cc3ccccc3)N3CCc4ccccc43)c(=O)[nH]c2cc1C (centres undefined)	BCLXL inh 31.2
O=C(Cc1ccccc1)NCC(=O)N/N=C/c1cccnc1	none (no result: Mcl-1 Bim block)
COc1cc(/C=C/C(=O)c2ccc(NS(=O)(=O)c3ccc(C)cc3)cc2)cc(OC)c1O	Mcl1 Noxa PPI 56
O=C(O)c1ccc2c(c1)C1C=CCC1C(c1cc3c(cc1Br)OCO3)N2 (centres undefined)	none
O=C(N/N=C(\CC(=O)c1cccs1)C(F)(F)F)c1ccncc1	Mcl1 Bid PPI 65.5 (no result: Mcl-1 Bim block)
CCOC(=O)c1c(C)[nH]c(/C(C)=N/O)c1C	none
CN(C)c1ccc(NC(=O)CCn2c(=S)oc3ccccc32)cc1	Mcl1 Noxa PPI 67.6
COC(=O)CCC(=O)Nc1nccs1	none
CC(=O)c1sc2nc(-c3cccs3)ccc2c1N	Mcl1 Noxa PPI 74
O=C(Cn1ncc2c([nH]c3ccccc32)c1=O)N1CCN(c2ccccn2)CC1	none (no result: Mcl-1 Bim block, Mcl1 Bid PPI, Mcl1 Noxa PPI)
N#CC1=C(N)C(C#N)(C#N)C(c2ccncc2)C2CN(C(=O)OCc3ccccc3)CC=C12 (centres undefined)	none
C=CCn1c(O)c(C2=c3ccccc3=NC2=O)sc1=Nc1ccc(O)cc1	Mcl1 Noxa PPI 52.4 (no result: Mcl-1 Bim block)
CCN1CCN(CC(=O)Nc2cc3c(cc2C(C)=O)OCO3)CC1	Mcl1 Bid PPI 58
O=C1C(Cl)=C(Nc2ccccc2O)C(=O)N1c1ccccc1	Mcl1 Noxa PPI 70.2
O=C(NCc1ccncc1)C(=O)Nc1nc(C23CC4CC(CC(C4)C2)C3)cs1	none
Cc1cc(C2CCCCC2)n(O)c(=O)c1	none (no result: Mcl-1 Bim block, Mcl1 Bid PPI, Mcl1 Noxa PPI)
COc1cccc(CNC(=O)CN2C(=O)CSc3ccc(S(=O)(=O)N4CCOCC4)cc32)c1	none (no result: Mcl-1 Bim block, Mcl1 Bid PPI, Mcl1 Noxa PPI)
O=C(CNC(=O)c1ccc(S(=O)(=O)N2CCCC2)cc1)N/N=C/c1ccc(Cl)cc1Cl	Mcl-1 Bim block 98
COc1ccc(NC(=O)c2nc(C)n(-c3ccc([N+](=O)[O-])cc3)n2)cc1	none
Cc1c(NC2=C(Cl)C(=O)N(c3ccccc3)C2=O)c(=O)n(-c2ccccc2)n1C	none
COc1ccc(OC)c([N+](=O)[O-])c1C(N)=O	Mcl1 Noxa PPI 55.6
CN1/C(=C\C=Nc2ccc3ccccc3c2)C(C)(C)c2ccccc21	none
O=C(O)c1cccc(NC(=S)N/N=C/c2ccccc2OCc2ccc(Br)cc2)c1	Mcl1 Noxa PPI 52
O=C(c1ccccc1F)N1CCN(Cc2ccccc2F)CC1	Mcl1 Bid PPI 59.4
Cc1ccc(N2C(=O)C3C(C2=O)C(C(=O)c2ccc(Cl)cc2)N2CCCC32)cc1 (centres undefined)	BCLXL inh 73.3, MCL1-BIM inh 72.2, GLD-1 TGE inh 46.2
COc1ccc(NC2CCN(C3CC(=O)N(c4ccc(F)c(Cl)c4)C3=O)CC2)cc1 (centres undefined)	Mcl1 Noxa PPI 56
